What all share (assay): log2 fold change, soluble protein after heating vs DMSO (PISA); higher = thermal stabilisation; K562 lysate, 10 uM; active = over 0.2 and 3.5 SD of the protein, either way, in both replicates (recomputed)
Compound in one experiment: C=CC(=O)N1CCC[C@@H](n2nc(-c3ccc(Oc4ccccc4)cc3)c3c(N)ncnc32)C1 [ibrutinib]
An outline of the steps: (§1)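 The values are log-two fold changes in thermal stability compared with solvent controls and come from duplicates. They were obtained by TMTpro 16plex LC-MS/MS, with channel sums equalised, on the supernatant after 21,000xg for 90 min. That supernatant came from crude K562 extract at 1 mg/mL protein treated with 10 μM compound for 30 min, heated for 3 min across 48°C-58°C, pooled and brought to 0.5% NP-40 at 4°C.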

Compound in experiment [1]: CC(=O)c1cnc2ccc(-c3cc(Cl)c(O)c(Cl)c3)nc2c1N[C@H]1CC[C@H](CN(C)C)CC1
An outline of the steps:
as §1

Compound in another experiment: CC(C)(C)Cn1c(N)nc2ccc(-c3[nH]c(C(C)(C)C)nc3-c3ccc(F)cc3)nc21 [ralimetinib]
An outline of the steps:
as §1

Compound in experiment [2]: CC(C)(O)CC(=O)NCCn1ccc2ncnc(Nc3ccc(Oc4cccc(C(F)(F)F)c4)c(Cl)c3)c21
An outline of the steps:
as §1

Compound in experiment [3]: CC1=C(C2=C(C=C1)C(=O)C3=CC=CC=C3N2CCCN)C
Summed up:
as §1

Compound in experiment [4]: CC1=C(C=C(C=C1)NC(=O)C2=CC(=CC=C2)C(C)(C)C#N)NC3=CC4=C(C=C3)N=CN(C4=O)C
An outline of the steps:
as §1

Compound in experiment [5]: CC1=C(C=C(C=C1)NC(=O)C2=CC(=CC=C2)N(C)C)NC(=O)C3=CC=C(C=C3)O
Summed up: as §1

Compound in experiment [6]: CC1=CC=C(C=C1)SC2=C3C=C(SC3=CN=C2)C(=O)N
Summed up:
as §1

Compound in experiment [7]: CC(C)C1=C2N=C(C=C(N2N=C1)NCC3=CC=CC=C3)NCCCCCCN
An outline of the steps: as §1

Compound in experiment [8]: CC1=C(C(CC(=O)N1)C2=CC=C(C=C2)C(F)(F)F)C(=O)NC3=C(C=C4C(=C3)C=NN4)F
Summed up:
as §1

We go through 24 targets from the supplement of paper PMC10849652.

The full data set covers some 8,800 targets. This sample favours those with a hit. About 0.5% of all pairs of compound and target were hits. Unmarked numbers belong to inactive results.

Chain of UniProt O60337 (O60337 whole entry, looked up): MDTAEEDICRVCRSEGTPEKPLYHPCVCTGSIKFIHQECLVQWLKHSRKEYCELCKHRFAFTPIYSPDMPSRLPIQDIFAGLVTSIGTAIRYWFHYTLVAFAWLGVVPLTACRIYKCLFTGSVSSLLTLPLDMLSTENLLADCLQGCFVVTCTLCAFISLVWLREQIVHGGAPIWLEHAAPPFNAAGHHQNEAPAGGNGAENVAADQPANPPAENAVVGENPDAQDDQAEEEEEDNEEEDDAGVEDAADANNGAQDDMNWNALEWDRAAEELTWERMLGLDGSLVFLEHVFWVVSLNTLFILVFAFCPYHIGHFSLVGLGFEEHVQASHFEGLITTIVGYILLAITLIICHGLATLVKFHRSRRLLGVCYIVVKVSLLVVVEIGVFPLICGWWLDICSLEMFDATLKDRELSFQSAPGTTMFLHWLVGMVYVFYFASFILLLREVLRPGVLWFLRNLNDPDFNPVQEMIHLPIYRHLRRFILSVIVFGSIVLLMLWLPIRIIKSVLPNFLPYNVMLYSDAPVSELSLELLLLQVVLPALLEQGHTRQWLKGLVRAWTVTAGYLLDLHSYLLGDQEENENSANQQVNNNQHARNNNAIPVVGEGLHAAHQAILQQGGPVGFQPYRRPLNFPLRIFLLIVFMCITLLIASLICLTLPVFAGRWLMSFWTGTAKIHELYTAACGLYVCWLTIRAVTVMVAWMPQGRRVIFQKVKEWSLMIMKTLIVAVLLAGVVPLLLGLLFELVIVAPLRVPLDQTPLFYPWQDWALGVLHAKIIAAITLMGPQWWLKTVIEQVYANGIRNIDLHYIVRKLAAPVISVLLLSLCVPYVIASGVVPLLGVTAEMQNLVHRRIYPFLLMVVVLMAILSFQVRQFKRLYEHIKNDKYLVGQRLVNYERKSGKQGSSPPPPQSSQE
Chain of UniProt Q96NW7 (Q96NW7 whole entry, looked up): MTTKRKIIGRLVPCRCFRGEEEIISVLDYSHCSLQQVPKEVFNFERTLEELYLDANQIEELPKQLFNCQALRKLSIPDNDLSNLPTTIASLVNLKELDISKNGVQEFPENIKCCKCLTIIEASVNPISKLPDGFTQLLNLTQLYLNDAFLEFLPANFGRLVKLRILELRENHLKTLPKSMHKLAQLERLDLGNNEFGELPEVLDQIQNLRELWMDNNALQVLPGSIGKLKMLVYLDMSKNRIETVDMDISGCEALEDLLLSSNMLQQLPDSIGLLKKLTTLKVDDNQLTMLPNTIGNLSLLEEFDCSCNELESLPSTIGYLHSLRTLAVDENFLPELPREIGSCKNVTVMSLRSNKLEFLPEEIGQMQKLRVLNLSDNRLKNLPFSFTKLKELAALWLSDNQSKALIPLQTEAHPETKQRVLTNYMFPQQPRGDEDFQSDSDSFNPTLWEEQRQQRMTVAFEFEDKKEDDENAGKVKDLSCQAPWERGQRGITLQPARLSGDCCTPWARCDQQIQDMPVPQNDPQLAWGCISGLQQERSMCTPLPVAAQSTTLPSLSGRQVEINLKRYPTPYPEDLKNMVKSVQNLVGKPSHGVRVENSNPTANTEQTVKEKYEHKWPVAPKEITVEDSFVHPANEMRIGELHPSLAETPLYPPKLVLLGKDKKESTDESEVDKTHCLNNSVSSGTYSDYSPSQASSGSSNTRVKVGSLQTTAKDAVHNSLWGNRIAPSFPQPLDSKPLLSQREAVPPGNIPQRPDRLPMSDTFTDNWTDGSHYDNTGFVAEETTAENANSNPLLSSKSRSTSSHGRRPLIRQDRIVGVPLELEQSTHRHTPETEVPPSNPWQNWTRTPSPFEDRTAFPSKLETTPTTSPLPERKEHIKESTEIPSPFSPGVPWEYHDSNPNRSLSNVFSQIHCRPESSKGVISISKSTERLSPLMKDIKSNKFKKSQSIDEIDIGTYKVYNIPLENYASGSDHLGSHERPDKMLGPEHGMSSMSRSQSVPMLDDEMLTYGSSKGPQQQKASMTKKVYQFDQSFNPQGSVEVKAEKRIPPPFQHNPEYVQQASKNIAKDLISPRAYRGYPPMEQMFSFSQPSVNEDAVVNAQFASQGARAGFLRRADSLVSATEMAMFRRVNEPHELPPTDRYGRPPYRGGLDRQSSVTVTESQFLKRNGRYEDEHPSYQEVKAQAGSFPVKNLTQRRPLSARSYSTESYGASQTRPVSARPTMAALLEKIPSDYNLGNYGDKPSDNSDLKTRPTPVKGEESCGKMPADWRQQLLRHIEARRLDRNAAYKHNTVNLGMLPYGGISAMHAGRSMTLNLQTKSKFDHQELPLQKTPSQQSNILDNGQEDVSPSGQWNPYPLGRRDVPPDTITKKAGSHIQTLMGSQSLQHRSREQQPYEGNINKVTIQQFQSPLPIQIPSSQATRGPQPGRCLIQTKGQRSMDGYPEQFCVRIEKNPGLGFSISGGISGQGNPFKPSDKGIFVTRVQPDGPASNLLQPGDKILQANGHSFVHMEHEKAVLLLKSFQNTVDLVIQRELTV
Chain of UniProt O14782 (O14782 whole entry, looked up): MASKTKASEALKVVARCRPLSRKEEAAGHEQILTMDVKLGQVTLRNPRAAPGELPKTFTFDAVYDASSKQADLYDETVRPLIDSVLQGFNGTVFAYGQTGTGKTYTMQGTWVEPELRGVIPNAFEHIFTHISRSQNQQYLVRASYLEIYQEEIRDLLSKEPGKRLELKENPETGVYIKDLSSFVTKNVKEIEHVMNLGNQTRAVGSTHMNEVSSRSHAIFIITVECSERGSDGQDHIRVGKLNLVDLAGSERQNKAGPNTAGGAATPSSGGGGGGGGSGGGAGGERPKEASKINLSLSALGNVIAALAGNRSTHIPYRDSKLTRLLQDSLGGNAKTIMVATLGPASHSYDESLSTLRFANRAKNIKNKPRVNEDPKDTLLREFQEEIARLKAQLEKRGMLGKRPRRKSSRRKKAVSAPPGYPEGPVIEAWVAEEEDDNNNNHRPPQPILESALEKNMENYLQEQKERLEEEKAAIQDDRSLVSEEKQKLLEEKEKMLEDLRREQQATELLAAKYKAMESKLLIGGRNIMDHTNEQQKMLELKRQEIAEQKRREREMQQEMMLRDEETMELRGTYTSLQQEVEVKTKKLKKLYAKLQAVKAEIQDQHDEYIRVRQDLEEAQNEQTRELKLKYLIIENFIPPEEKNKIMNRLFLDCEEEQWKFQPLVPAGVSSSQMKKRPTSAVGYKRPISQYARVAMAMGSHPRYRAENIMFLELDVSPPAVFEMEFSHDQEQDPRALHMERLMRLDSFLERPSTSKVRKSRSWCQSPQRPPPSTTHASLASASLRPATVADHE
Chain of UniProt Q6ZRQ5 (Q6ZRQ5 whole entry, looked up): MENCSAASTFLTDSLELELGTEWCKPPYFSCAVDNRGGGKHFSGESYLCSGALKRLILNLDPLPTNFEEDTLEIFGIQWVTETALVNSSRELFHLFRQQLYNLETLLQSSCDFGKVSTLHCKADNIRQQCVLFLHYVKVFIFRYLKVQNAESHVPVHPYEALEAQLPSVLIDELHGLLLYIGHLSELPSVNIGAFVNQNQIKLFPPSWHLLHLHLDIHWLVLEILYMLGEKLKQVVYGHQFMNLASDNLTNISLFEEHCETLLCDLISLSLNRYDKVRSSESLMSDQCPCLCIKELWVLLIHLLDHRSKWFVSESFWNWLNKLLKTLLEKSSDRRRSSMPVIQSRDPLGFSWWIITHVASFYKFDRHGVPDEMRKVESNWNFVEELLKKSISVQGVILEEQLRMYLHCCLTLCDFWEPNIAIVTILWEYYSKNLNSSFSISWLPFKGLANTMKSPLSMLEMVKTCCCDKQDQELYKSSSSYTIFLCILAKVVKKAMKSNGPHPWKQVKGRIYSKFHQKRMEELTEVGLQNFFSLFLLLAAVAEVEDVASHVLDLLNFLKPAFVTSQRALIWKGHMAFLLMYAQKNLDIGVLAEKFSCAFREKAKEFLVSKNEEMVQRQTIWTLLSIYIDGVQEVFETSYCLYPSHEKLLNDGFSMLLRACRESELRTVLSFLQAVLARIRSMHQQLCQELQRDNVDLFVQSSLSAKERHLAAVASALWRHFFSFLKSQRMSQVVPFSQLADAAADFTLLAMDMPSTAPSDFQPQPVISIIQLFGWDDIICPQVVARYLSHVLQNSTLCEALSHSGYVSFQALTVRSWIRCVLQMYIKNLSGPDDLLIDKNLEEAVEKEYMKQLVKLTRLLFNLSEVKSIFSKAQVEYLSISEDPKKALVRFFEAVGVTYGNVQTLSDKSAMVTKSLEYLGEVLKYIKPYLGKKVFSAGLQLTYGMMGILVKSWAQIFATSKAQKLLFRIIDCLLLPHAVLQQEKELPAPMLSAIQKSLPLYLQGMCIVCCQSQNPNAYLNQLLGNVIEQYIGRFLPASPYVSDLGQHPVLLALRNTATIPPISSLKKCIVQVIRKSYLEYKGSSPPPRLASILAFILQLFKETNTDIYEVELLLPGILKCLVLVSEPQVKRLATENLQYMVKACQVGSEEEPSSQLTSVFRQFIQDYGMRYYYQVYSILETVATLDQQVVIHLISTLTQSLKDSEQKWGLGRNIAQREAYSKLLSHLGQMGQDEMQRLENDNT
Chain of UniProt P83369 (P83369 whole entry, looked up): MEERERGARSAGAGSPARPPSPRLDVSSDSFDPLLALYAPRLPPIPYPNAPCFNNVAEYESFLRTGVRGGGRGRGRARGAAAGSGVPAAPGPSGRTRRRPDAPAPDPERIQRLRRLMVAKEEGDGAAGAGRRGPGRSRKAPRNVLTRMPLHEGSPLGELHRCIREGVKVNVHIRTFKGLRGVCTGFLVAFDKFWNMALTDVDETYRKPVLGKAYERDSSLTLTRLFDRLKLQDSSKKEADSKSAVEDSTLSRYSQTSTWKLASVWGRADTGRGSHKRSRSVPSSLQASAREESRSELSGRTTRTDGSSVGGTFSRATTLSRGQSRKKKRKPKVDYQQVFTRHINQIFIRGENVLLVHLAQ
Chain of UniProt Q9H204 (Q9H204 whole entry, looked up): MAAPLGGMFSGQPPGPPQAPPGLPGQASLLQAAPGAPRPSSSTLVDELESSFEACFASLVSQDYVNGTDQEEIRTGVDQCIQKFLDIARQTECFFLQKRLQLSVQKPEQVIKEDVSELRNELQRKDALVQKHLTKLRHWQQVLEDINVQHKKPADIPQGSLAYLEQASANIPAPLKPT

Take LRRC7 (UniProt Q96NW7): the log2 fold change with ibrutinib is -0.081; in experiment [1], 0.026; in the experiment with ralimetinib, -0.115; in experiment [2], -0.073; in [3], 0.041; in experiment [4], -0.062. Also, the log2 fold change in experiment [5] was 0.09; in [6] it was 0.086.
Consider KRAS (UniProt P01116), for which the log2 fold change in [1] is 0.006; in the experiment with ralimetinib, -0.023; in experiment [2], 0.063; in experiment [7], -0.008; in experiment [8], -0.037; in [3] it was 0.018. In addition, the log2 fold change in experiment [4] was -0.048; in [5], 0.07; in [6] it was -0.058.
Consider LRIF1 (UniProt Q5T3J3), for which the log2 fold change is -0.088 in experiment [1]; -0.09 with ralimetinib; -0.055 in experiment [2]; 0.089 in experiment [7]; -0.143 in experiment [8]; -0.044 in [3]. Besides, the log2 fold change was -0.031 in experiment [4], 0.046 in experiment [5] and -0.197 in experiment [6].
Regarding KIF3C (UniProt O14782), the log2 fold change was -0.041 in experiment [1]; -0.038 with ralimetinib; -0.032 in experiment [2]; -0.015 in experiment [7]; 0.03 in experiment [8]; -0.116 in experiment [3]. Also, the values for the log2 fold change in experiment [4], in [5] and in experiment [6] were -0.007, 0.023 and 0.044, respectively.
With KLC1 isoform 10 (UniProt Q07866), the log2 fold change in the experiment with ibrutinib is 0.235; in [7], -0.129.
In the case of MMS22L (UniProt Q6ZRQ5), the log2 fold change with ibrutinib was -0.025; in [1] it was 0.049; in [7], -0.085; in experiment [8] it was 0.007; in experiment [3], -0.042; in experiment [4] it was -0.049. The log2 fold change in experiment [6] was 0.007.
For MAPK7 (UniProt Q13164), the log2 fold change in experiment [1] is 0.388 (active); in experiment [7], 0.025; in experiment [4], -0.034; in [6], -0.013.
Consider MRPL22 (UniProt Q9NWU5), for which the log2 fold change is 0.001 in [1]; 0.018 with ralimetinib; -0.033 in experiment [2]; 0.058 in [7]; 0.001 in experiment [8]; -0.017 in experiment [4]. Besides, the log2 fold change is 0.051 in experiment [5] and 0.069 in experiment [6].
With MAP3K4 isoform 2 (UniProt Q9Y6R4), the log2 fold change in [4] was -0.005.
LRP1 (UniProt Q07954): the log2 fold change in [1] was -0.017; in [4], 0.378; in [6], -0.049.
For the target MRC2 (UniProt Q9UBG0), the log2 fold change in [7] is -0.015; in experiment [8] it was 0.002; in experiment [3] it was 0.03; in experiment [4], 0.133.
With MAPK3 (UniProt H0YEX6), the log2 fold change in experiment [8] is 0.029.
KRAS isoform 2 (UniProt P01116): the log2 fold change is 0.05 in experiment [1]; 0.071 in the experiment with ralimetinib; -0.078 in [2]; -0.05 in experiment [7]; -0.011 in experiment [3]; -0.025 in experiment [4]. In addition, the log2 fold change in experiment [5] is 0.004; in [6] it was 0.059.
Turning to LRRIQ1 (UniProt Q96JM4), the log2 fold change in experiment [1] is -0.036; in the experiment with ralimetinib, -0.041; in experiment [2] it was 0.019; in [4], 0.671 (active); in [5], 0.047; in experiment [6], -0.069.
MDM2 isoform 11 (UniProt Q00987): the log2 fold change with ibrutinib is -0.071; in the experiment with ralimetinib, 0.038; in [2], -0.08; in experiment [7], -0.006; in experiment [4], -0.074; in [5], 0.076.
On to MDM1 (UniProt Q8TC05), for which the log2 fold change in experiment [1] is -0.006; with ralimetinib it was 0.037; in [2] it was -0.054; in [7], -0.029; in experiment [8] it was -0.027; in [3], 0.022. In addition, the log2 fold change is -0.019 in experiment [5] and -0.079 in experiment [6].
On to KIF26A (UniProt Q9ULI4), for which the log2 fold change with ibrutinib was -0.022; in the experiment with ralimetinib, -0.125; in experiment [2], 0.084; in experiment [7], 0.008; in experiment [8], -0.02; in experiment [3] it was 0.007. Also, the log2 fold change in experiment [4] was 0.033; in [5], -0.048.
Regarding MEX3A (UniProt A1L020), the log2 fold change with ralimetinib was -0.21; in [2] it was -0.123; in experiment [8], -0.076; in experiment [3] it was 0.003; in experiment [5], -0.162.
In the case of MARF1 (UniProt Q9Y4F3), the log2 fold change was 0.027 with ibrutinib; 0.034 in the experiment with ralimetinib; -0.042 in [2]; -0.045 in [7]; -0.021 in experiment [8]; 0.037 in experiment [3]. The log2 fold change in [4] is 0.004; in experiment [5] it was 0.01.
On to LSM11 (UniProt P83369), for which the log2 fold change in experiment [7] is 0.004; in experiment [3], -0.198; in experiment [4] it was -0.161.
MARCHF6 (UniProt O60337): the log2 fold change was -0.395 (active) with ibrutinib; -0.021 in experiment [1]; -0.012 in experiment [7]; 0.014 in [8]; 0.101 in experiment [3]; 0.004 in experiment [4]. For the same target, in [6], the log2 fold change was 0.032.
In the case of LGALS3BP (UniProt Q08380), the log2 fold change in [1] was 0.061; in experiment [7], 0; in experiment [8], 1.31; in [3], 0.453; in experiment [4], -0.009; in [6], 0.
As for MED28 (UniProt Q9H204), the log2 fold change was -0.067 in experiment [1]; -0.032 with ralimetinib; -0.025 in experiment [2]; -0.002 in experiment [7]; -0.088 in experiment [8]; -0.039 in experiment [3]. Further, the log2 fold change was 0.11 in [4], 0.021 in [5] and 0.009 in experiment [6].
With KIF21A (UniProt H0YI78), the log2 fold change was -0.187 in the experiment with ibrutinib; -0.073 in [1]; -0.006 in experiment [7]; 0.107 in experiment [8]; 0.017 in experiment [3]; 0.031 in experiment [6].
